Luc counter – counter-screen: inhibitors of Kinase-Glo firefly luciferase. Q27757. Kinase-Glo luciferase, ATP luminescence, 8 min. Potency, µM (highest dose often 38.3 µM), without a hit: at the highest dose activity change, negative = inhibition, actives largely listed as inhibitors. 200,000 compounds, 0.28% hits; also: % is scaled to controls: 0 for no effect and ±100 for the full control effect; nearly all actives have a fitted effect of over 60% in size
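Inhibition of Kinase-Glo luciferase light generation was assessed at 10 uM ATP in pH 7.2 imidazole buffer, with luminescence measured after eight minutes at ambient temperature.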
NPC1 promoter act – activators of NPC1 promoter | Potency, µM (titrated, usually from 9.22 µM), inactives show top-dose activation, hits mostly activators | 320,000 compounds, 2.4% hits | Huh7 NPC1 promoter luciferase reporter, 24 h; also: % of control where 0% means no effect; nearly all actives have a fitted effect of over 60% in size
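Stably transfected Huh7 (NPC1 promoter→luciferase), 1500 cells/well in Opti-MEM + 10% FBS, 2 h settle, then compound 24 h at 37 °C. Luminescence after 10 min with Amplite reagent.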
SMN2 splice up – SMN2 splice variant enhancement. HEK293 SMN2-luciferase splicing reporter, luminescence, 30-36 h. Potency, µM (highest dose often 46.1 µM), for the others: at the highest dose activity change, positive = activation, actives largely listed as activators. 210,000 compounds, 2.8% hits; also: % of control where 0% means no effect; nearly all actives have a fitted effect of over 55% in size
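HEK293 cells carry an SMN2 minigene-luciferase reporter in which exon 7 inclusion puts luciferase in frame. Cells were seeded at 2000 cells/well, attached for 10-12 hours, then exposed to compounds for 30-36 hours at 37C before ONE-Glo luminescence.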
ELG1 genotox – induces genotoxicity in HEK293T cells with luciferase-tagged ELG1; Potency, µM (titrated, usually from 46 µM), inactives show at the top dose activity change, positive = activation, most hits filed as activators; 330,000 compounds, 1.3% hits; HEK293T ELG1-luciferase reporter, luminescence, 16 h; also: % of control where 0% means no effect; nearly all actives have a fitted effect of over 60% in size
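ELG1-luciferase HEK293T cells, 2,000/well; compound pinned in; 16 hr, 37 °C, 5% CO2; ONE-Glo, 30 min RT; luminescence on CCD imager.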
Rab9 prom act – activators of Rab9 promoter; 320,000 compounds, 2.8% hits; Huh7 Rab9 promoter-luciferase reporter, luminescence, 24 h; Potency, µM (series often up to 9.22 µM), inactives show at the top dose activation, negative = inhibition, most hits filed as activators; AID 485297; also: % of control where 0% means no effect; nearly all actives have a fitted effect of over 60% in size
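Cell-based reporter: Huh7 stable for Rab9 promoter-driven luciferase, plated in reduced-serum medium with 10% FBS at 1500 cells/well, compound-treated 24 h at 37 °C, luminescence read after 10 min reagent.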
FLuc modulator – firefly luciferase modulation, counter-screen for miR-21 project | AID 588342 | 360,000 compounds, 6.9% hits | P08659 | purified FLuc, Km substrates, luminescence inhibition | Potency, µM (highest dose often 57.5 µM), inactives show at the top dose activity change, negative = inhibition, usual class: inhibitors;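 also: plate controls were vehicle for no effect and reference inhibitor for full effect; nearly all actives have a fitted effect of over 55% in size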
Target sequence (P08659 whole entry, looked up): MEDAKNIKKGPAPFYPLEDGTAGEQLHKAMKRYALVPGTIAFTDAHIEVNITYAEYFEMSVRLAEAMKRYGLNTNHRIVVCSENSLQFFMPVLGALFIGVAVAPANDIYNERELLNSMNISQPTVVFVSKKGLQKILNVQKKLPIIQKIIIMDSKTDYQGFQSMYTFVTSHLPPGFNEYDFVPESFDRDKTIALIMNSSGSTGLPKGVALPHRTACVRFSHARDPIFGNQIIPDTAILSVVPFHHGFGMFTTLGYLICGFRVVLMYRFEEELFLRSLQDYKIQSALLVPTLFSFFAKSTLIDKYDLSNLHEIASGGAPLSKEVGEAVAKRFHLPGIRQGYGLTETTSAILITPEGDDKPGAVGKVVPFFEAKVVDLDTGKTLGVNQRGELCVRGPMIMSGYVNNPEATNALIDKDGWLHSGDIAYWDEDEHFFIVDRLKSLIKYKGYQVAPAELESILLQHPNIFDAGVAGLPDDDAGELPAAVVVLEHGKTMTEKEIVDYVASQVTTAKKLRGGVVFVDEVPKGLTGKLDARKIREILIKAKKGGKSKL
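Biochemical qHTS of compounds, final roughly 60 µM downward over six points, against 10 nM purified firefly luciferase using Km concentrations of substrates (10 uM D-luciferin, 10 uM ATP) in Tris acetate pH 7.5 buffer; luminescence output.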
Active calls of the source: *; u = inconclusive; x = no result shown. Most compounds without a hit are left out; they make up all but 7.5% or so of the library. Calls follow the shape of the dose curve; as a rule, active = well fitted curve in the direction sought with a large enough effect; inconclusive = small, poorly fitted or top-dose-only effect, or another doubt; inactive = no such curve, though single readings can be large; an effect the other way counts as inactive or inconclusive. Potency is read from the fitted curve at half-maximal effect.

SMILES	Luc counter	NPC1 promoter act	SMN2 splice up	ELG1 genotox	Rab9 prom act	FLuc modulator
O=C(NCc1ccccc1)NC1CCCCC1	11.5%	26.4%	8.8%	u	9.6%	-17.0%
Cc1ccc(S(=O)(=O)Cc2nc(-c3ccc(C(=O)NCc4ccccc4F)cc3)oc2C)cc1	x	x	x	x	x	-10.6%
Cc1nnc(NC(=O)c2oc3ccccc3c2C)s1	x	4.47µM*	x	18.3µM*	3.98µM*	3.01µM*
COc1cc(/C=N/NC(=O)CSc2ccccn2)ccc1O	x	-5.1%	x	3.1%	15.5%	u
CCCc1ccc(C(=O)NNc2ccccc2F)cc1	x	u	x	u	u	16.9µM*
COc1cc(-c2nc(C(N)=O)c3c(n2)n(-c2cccc(C)c2)c(=O)n3C)cc(OC)c1OC	x	x	x	x	x	4.9%
O=C(Nc1ccc2ncccc2c1)c1ccccc1Br	x	u	x	6.51µM*	2.82µM*	12µM*
Cc1cc(C(=O)CSc2nnc(-c3ccccc3F)o2)c(C)n1Cc1cccs1	-5.2%	-2.6%	-29.6%	0.6%	-5.7%	u
COc1ccc(-n2c(SCC(=O)Nc3cccc(C)c3C)nc3c([nH]c4ccccc43)c2=O)cc1	x	x	x	x	x	-2.9%
CCN1CCN(c2oc(/C=C/c3cc(OC)c(OC)c(OC)c3)nc2C#N)CC1	x	x	7.2%	x	x	-7.3%
Cc1ccc(NC(=O)C(C)n2nnc3sc4c(c3c2=O)CCCC4)cc1Cl (stereo not drawn)	x	x	-19.3%	x	x	-13.1%
COc1ccc(NCc2ccc(OC)c(OC)c2)cc1	-0.6%	2.8%	-11.2%	8.5%	13.8%	u
O=C(O)/C=C/C(=O)Nc1ccc(-n2ccc(C(F)(F)F)n2)cc1	x	-0.2%	x	0.6%	-5.5%	-4.6%
CN(c1ccccc1)S(=O)(=O)c1ccc(NC(=O)c2ccc(-c3ccccc3)cc2)cc1	-3.5%	-6.0%	x	-3.8%	-8.3%	-5.1%
CCCOc1ccc(/C=N/NC(=O)CSc2ccccn2)cc1OC	x	1.9%	x	13.1%	u	10.7µM*
Cc1cccc(OC(=O)c2nc(SCc3ccccc3F)ncc2Cl)c1	x	x	-6.0%	x	x	5.0%
COc1ccc2oc(-c3cccc(NC(=O)c4ccc(C#N)cc4F)c3)nc2c1	x	x	-5.9%	x	x	-3.1%
Cc1ccc(Cl)cc1NC(=O)c1oc2c(c1C)-c1[nH]ncc1CC2	x	x	x	x	x	-1.9%
O=C(N/N=C\c1ccccc1)c1ccccc1-n1cccc1	7.5%	-2.1%	-4.2%	0.2%	-2.8%	2.1%
Cc1ccc(OC(C)C(=O)Nc2nonc2-c2ccc(Br)cc2)cc1C (stereo not drawn)	x	x	x	x	x	-4.9%
O=C(Nc1ccc(NC(=O)c2sc3ccccc3c2Cl)cc1)c1ccco1	1.7%	-3.3%	-6.9%	23.1µM*	-5.2%	0.0%
Cn1c(NCc2ccc(Cl)cc2)nc2ccccc21	-1.6%	2.51µM*	11.2µM*	u	3.55µM*	9.53µM*
COC(=O)c1sccc1NC(=O)Nc1ccc(C)cc1C	x	5.3%	x	10.1%	6.7%	-17.8%
Cn1c(=O)c2c(-c3cccc(Br)c3)n(CCO)cc2n(C)c1=O	x	x	x	x	x	-1.9%
COc1ccc2sc(NCc3ccccc3)nc2c1	x	2.24µM*	x	u	3.55µM*	6.01µM*
SMILES	Luc counter	NPC1 promoter act	SMN2 splice up	ELG1 genotox	Rab9 prom act	FLuc modulator
Cc1ccc(/C=C/C(=O)Nc2cc(C)on2)cc1	-6.0%	2.51µM*	u	u	3.98µM*	u
O=C(Nc1ccccc1Cl)OC1CCCCC1	x	-1.5%	x	4.4%	11.0%	23.9µM*
O=C(Nc1ccc(N2CCCC2)c(Cl)c1)c1ccc([N+](=O)[O-])o1	u	u	-53.4%	-17.7%	u	7.57µM*
COc1cc(-c2[nH]ncc2CN2CCN(c3cccc(C)n3)CC2)cc(OC)c1OC	x	-4.2%	x	9.8%	-11.6%	6.0%
CN1c2ccccc2N(C)C1c1ccc2c(c1)OCO2	-0.2%	-6.4%	-0.7%	1.7%	-19.6%	8.9%
Cc1ccc(-c2nn[nH]n2)cc1	2.0%	-4.9%	0.8%	0.8%	-1.5%	u
O=C(O)c1ccccc1NS(=O)(=O)c1ccc(NNC(=S)Nc2ccc(OC(F)F)cc2)c([N+](=O)[O-])c1	u	-3.5%	-24.3%	0.0%	-3.4%	19µM*
O=C(NCCc1ccccc1)NC1CCCCC1	-0.4%	1.12µM*	11.2µM*	u	0.562µM*	10.7µM*
O=C(N/N=C/c1ccsc1)c1cc(-c2ccncc2)nc2ccccc12	-2.6%	-16.8%	7.4%	5.5%	-11.4%	u
O=C(Nc1ccc2oc(-c3ccccc3)nc2c1)c1ccco1	-0.7%	1.78µM*	12.6µM*	u	2.51µM*	4.78µM*
CC(C)c1ccc(NC(=O)Nc2cnccn2)cc1	x	u	x	u	u	6.75µM*
CCOc1ccc2nc(N3C(=O)/C(=C/c4ccc(Cl)cc4)NC3=S)sc2c1	-0.3%	13.0%	5.6%	-0.5%	3.4%	9.53µM*
NNC(=O)c1cc(-c2ccc(O)cc2)nc2ccc(Br)cc12	x	1.8%	x	6.9%	-2.9%	u
Cc1cccc2c1ncc1c(=O)n(-c3ccccc3)[nH]c12	x	3.16µM*	x	u	2.24µM*	4.26µM*
Fc1ccc(-c2csc(N3CCSCC3)n2)cc1	5.2%	6.3%	-10.7%	-0.3%	21.4%	16.9µM*
CCOc1ccccc1C(=O)Nc1nccs1	1.3%	0.9%	-1.5%	2.6%	-1.1%	-6.4%
Cc1ccc2c(C)c(C(=O)Nc3nnc(C)s3)oc2c1	-1.3%	3.8%	25.7%	4.4%	-2.5%	-2.6%
O=C(NCC1CCCO1)c1sc2ccccc2c1Cl (stereo not drawn)	0.6%	u	12.6µM*	u	u	19µM*
O=C(CC1NCCNC1=O)Nc1ccc([N+](=O)[O-])cc1 (stereo not drawn)	-7.9%	-1.0%	7.4%	6.2%	-3.2%	-2.0%
Cc1cccc(NC(=O)c2c(NC(=O)c3ccco3)sc3c2CCC(C)C3)c1 (stereo not drawn)	x	x	-16.8%	x	x	3.8%
Cc1ccn2cc(-c3ccc(NS(=O)(=O)c4ccccc4)cc3)nc2c1	-2.7%	5.0%	-18.0%	2.5%	12.2%	u
CC(C)=NOC(=O)c1ccc(-c2ccccc2)cc1	0.8%	0.0%	u	0.7%	-10.9%	8.49µM*
CCS(=O)(=O)c1ncc(N(Cc2ccco2)Cc2sccc2C)c(C(=O)Nc2cc(C)ccc2C)n1	x	x	x	x	x	-0.4%

Screening data as filed in PubChem BioAssay.
